Results from the supplement of paper PMC11732987, “Enantioselective OTUD7B fragment discovery through chemoproteomics screening and high-throughput optimisation” (Communications Chemistry, 2025).

Legend:
Experiment in all cases: log2 ratio of Biotin-Ahx-Ub-VS probe labelling (fragment/DMSO); higher = less target engagement (more negative = stronger competition), active = hit call of the paper (q ≤ 0.05, log2 ratio ≤ -1)
Details in all cases: compound concentration: 200 uM; treatment time: 3 h
USP19 = target: T1, USP19 (UniProt O94966)
T1 sequence (whole entry): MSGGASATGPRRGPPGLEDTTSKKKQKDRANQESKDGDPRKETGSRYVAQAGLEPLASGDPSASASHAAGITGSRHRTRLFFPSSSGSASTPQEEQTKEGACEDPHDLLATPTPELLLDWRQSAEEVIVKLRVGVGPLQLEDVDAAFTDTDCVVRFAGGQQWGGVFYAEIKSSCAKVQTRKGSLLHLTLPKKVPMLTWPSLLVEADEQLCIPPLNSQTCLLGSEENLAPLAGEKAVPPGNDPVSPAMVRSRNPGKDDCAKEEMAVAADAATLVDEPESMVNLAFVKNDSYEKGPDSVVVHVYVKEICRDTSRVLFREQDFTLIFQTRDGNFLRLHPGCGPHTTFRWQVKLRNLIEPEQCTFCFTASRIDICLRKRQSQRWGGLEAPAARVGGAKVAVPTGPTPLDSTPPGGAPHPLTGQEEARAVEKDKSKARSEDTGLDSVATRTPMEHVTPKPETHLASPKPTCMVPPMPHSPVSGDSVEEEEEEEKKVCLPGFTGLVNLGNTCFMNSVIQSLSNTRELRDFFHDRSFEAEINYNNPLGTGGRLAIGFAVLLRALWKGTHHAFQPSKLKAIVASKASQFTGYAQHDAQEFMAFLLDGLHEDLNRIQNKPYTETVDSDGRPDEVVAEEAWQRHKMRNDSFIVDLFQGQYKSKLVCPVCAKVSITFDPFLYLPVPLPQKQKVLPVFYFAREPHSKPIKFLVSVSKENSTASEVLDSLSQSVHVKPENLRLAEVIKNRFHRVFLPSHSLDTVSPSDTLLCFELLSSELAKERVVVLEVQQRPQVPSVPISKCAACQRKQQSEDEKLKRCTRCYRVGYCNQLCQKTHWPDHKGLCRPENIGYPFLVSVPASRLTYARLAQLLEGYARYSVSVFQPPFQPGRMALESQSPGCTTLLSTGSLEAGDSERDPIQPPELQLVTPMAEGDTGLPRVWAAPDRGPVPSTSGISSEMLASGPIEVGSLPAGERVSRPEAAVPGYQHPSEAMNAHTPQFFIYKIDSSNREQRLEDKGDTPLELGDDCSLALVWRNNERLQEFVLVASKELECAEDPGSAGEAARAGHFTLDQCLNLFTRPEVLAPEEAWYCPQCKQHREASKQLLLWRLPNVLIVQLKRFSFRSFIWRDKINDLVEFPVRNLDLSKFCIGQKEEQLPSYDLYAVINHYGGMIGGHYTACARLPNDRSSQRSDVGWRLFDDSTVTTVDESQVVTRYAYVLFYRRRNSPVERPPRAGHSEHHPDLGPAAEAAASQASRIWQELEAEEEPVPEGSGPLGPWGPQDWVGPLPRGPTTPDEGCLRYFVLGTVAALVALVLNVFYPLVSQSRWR
Summary of the method: (§1)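 Labelling with Biotin-Ahx-Ub-VS (0.5 µM final, 1 h) followed a 3 h triplicate treatment of HEK293T lysate (495 µg per sample, Tris/CHAPS/IGEPAL buffer with protease inhibitors) with fragment at 200 µM or vehicle. Labelled DUBs were NeutrAvidin-enriched, digested with LysC and trypsin, and run by diaPASEF LC-MS/MS. The values, average log2 fragment/vehicle ratios by unpaired t-test, come from global-median-normalised Spectronaut label-free quantities. Proteins with ≥2 unique peptides were used.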

USP22 = target: T2, USP22 (UniProt Q9UPT9)
T2 sequence (whole entry): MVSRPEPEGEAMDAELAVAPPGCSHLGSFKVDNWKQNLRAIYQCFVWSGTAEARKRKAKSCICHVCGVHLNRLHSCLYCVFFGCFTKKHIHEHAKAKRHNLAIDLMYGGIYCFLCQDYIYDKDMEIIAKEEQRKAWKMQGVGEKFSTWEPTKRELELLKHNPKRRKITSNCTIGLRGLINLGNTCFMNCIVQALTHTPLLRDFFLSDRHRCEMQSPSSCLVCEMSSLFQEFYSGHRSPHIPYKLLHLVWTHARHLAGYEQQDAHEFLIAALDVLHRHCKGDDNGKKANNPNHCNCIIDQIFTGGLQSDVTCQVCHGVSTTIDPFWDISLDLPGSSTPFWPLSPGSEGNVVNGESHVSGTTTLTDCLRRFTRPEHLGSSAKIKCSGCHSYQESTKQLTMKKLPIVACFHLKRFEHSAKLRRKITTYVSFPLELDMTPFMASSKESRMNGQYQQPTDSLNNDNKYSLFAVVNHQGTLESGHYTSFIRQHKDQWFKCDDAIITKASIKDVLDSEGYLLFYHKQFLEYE
Summary of the method: as §1

USP24 = USP24 (UniProt Q9UPU5)
USP24, sequence (Q9UPU5 whole entry): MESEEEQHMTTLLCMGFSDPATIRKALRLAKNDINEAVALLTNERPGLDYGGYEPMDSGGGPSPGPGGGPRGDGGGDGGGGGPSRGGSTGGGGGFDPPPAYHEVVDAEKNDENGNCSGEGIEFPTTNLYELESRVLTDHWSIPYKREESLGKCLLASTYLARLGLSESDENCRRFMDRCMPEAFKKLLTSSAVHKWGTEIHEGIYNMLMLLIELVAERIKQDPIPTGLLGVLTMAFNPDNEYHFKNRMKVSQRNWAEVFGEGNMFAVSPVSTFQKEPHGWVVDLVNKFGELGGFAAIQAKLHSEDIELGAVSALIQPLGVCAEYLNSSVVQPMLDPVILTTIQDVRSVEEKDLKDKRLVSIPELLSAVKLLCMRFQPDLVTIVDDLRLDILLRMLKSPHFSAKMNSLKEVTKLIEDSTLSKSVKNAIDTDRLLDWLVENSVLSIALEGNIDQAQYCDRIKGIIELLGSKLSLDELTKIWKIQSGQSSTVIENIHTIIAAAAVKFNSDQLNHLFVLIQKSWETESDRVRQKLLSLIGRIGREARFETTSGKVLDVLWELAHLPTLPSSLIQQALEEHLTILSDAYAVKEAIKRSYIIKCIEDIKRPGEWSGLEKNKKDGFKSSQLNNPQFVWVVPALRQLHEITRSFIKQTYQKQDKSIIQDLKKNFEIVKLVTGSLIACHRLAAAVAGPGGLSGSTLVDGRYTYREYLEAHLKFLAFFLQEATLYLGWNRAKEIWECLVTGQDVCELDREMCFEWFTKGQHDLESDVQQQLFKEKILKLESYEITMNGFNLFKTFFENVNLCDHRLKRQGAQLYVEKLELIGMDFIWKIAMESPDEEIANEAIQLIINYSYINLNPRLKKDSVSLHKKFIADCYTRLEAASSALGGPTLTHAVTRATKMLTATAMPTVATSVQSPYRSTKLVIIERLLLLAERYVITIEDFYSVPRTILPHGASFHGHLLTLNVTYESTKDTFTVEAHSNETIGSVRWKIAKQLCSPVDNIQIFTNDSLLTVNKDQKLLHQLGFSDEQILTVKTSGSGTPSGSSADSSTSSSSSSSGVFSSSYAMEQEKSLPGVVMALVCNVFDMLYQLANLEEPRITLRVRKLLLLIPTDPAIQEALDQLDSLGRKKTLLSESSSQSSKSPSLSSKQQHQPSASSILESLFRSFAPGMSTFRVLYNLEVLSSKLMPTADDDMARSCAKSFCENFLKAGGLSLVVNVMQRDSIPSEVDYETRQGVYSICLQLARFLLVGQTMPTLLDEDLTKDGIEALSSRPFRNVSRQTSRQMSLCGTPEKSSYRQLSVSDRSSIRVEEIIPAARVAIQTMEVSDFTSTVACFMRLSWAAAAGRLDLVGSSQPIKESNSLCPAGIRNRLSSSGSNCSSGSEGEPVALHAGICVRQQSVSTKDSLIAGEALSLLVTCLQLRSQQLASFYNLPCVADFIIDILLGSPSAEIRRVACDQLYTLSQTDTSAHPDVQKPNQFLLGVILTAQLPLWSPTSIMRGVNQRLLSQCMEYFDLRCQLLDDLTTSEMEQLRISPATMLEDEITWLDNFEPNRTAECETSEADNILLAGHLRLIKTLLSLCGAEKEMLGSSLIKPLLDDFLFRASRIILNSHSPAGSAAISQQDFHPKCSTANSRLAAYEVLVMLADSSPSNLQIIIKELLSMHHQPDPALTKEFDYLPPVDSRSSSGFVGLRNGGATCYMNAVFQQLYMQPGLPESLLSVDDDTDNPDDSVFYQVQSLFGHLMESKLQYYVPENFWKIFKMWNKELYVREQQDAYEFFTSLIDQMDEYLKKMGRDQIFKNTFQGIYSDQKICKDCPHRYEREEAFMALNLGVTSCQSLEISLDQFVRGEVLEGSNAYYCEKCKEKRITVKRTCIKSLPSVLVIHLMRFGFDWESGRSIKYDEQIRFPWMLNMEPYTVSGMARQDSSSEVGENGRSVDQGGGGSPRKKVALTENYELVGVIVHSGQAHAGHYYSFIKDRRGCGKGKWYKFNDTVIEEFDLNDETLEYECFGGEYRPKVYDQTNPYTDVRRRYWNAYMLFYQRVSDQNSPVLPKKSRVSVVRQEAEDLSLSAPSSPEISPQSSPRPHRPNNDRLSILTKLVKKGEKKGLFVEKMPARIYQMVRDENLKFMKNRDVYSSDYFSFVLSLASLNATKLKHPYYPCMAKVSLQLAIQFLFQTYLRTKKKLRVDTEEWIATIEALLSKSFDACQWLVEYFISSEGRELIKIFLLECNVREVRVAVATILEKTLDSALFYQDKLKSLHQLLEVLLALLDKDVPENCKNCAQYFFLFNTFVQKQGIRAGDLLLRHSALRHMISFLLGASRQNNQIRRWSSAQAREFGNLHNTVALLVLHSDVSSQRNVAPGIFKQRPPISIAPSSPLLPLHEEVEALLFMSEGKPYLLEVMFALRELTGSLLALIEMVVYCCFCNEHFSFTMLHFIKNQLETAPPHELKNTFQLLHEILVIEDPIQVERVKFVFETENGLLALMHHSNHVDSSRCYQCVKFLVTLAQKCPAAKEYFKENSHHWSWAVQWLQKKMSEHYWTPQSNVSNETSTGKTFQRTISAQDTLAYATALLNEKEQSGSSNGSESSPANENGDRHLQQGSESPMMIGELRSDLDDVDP
Summary of the method: as §1

USP25 = target: T3, USP25 (UniProt Q9UHP3)
T3 sequence (whole entry): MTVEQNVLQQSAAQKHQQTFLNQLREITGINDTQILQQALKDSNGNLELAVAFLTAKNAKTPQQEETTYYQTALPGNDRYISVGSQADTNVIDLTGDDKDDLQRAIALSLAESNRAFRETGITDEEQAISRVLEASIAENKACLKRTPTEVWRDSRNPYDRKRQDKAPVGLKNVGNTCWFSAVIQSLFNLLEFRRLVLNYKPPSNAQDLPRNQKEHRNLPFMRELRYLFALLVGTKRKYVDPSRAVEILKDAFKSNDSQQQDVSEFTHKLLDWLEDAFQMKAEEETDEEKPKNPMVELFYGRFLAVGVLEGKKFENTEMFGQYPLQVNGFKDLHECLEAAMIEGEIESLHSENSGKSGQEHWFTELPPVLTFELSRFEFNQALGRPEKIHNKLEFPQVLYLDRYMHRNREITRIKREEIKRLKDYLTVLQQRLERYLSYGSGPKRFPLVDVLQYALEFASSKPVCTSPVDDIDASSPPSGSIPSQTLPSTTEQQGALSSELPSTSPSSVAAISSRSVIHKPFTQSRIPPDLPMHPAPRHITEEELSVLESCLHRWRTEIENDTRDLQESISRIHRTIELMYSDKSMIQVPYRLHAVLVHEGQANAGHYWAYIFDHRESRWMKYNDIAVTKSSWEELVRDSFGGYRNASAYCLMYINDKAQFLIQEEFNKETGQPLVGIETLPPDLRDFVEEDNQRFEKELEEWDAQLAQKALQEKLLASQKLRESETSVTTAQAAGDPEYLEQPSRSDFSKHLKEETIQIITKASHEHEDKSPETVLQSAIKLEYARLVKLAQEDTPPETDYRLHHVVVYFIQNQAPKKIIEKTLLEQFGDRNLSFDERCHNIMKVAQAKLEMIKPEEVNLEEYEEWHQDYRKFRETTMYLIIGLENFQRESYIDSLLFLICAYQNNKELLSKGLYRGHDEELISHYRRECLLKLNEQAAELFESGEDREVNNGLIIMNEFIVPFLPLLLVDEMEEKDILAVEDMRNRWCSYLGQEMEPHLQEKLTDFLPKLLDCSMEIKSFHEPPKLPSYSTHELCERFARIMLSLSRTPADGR
Summary of the method: as §1

USP28 = target: T4, USP28 (UniProt Q96RU2)
T4 sequence (whole entry): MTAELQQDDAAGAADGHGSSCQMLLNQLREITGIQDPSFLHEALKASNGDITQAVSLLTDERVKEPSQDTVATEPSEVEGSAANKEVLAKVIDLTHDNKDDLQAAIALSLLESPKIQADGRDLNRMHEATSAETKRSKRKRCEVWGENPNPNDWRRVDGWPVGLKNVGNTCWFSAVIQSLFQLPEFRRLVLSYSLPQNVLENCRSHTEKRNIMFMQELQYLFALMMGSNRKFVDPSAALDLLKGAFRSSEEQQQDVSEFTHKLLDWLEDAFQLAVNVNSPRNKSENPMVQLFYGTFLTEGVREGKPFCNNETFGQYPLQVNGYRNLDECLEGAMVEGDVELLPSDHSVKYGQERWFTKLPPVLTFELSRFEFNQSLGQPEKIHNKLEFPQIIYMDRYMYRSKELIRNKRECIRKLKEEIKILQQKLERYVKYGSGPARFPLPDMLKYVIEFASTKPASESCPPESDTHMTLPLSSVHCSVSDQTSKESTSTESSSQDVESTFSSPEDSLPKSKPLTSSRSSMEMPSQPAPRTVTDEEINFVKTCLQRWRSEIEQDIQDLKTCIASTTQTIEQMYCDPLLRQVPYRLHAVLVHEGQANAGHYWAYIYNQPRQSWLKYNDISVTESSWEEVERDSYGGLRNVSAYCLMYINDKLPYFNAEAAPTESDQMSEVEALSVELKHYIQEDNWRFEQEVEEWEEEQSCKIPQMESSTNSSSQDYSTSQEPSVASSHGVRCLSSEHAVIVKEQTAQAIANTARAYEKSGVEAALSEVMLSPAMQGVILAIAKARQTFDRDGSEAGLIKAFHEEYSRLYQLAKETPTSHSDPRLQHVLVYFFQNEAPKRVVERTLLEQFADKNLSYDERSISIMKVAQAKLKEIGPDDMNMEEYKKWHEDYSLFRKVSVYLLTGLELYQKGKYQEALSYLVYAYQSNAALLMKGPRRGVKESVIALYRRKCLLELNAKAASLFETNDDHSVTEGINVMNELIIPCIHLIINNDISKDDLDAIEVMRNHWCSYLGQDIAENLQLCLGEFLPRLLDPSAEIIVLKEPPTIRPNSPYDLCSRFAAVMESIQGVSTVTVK
Summary of the method: as §1

Measured: log2 ratio of Biotin-Ahx-Ub-VS probe labelling

CC(c1ccccc1)N(C)C(=O)CCl (stereo not given)
inactive: USP19 -0.444 | USP22 0.102 | USP24 -0.45 | USP25 -0.472 | USP28 -0.526
